High-throughput results: PubChem, National Center for Advancing Translational Sciences (NCATS)
Compounds with a hit are over-represented: about 19% of the library has one in this group of screens.
DT40 TDP1 no CPT: qHTS for Inhibitors of human tyrosyl-DNA phosphodiesterase 1 (TDP1): qHTS in cells in absence of CPT; DT40 Tdp1-/- hTDP1 cells, no CPT, ATP luminescence, 48 h; Potency, µM (highest dose often 46.2 µM), for inactives: at the highest dose activity change, negative = growth inhibition, usual class: inhibitors; 15% of 420,000 active; AID 686978, 2013; further: potency means the concentration at half of the fitted maximal effect; nearly all actives have a fitted effect of over 55% in size
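Seeded 400 DT40-hTDP1 cells/well (vehicle DMSO, no 20 nM CPT); pinned compounds; ≥48 hr at 37 °C; CellTiter-Glo luminescence as viability measure.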
HT1080NT lethal: kills 2HG-producing HT-1080-NT fibrosarcoma cells; HT-1080-NT fibrosarcoma viability, CellTiter-Glo ATP luminescence, 48 h; Potency, µM (highest dose often 46.1 µM), for the others: top-dose activity, negative = less viability, actives largely listed as cytotoxic; 1.6% of 360,000 active; AID 686970;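 further: NT is the 2HG producing partner of a matched IDH1 knockdown line; potency means the concentration at half of the fitted maximal effect; 0% = DMSO-treated cells and -100% = media-only wells without cells; nearly all actives have a fitted effect of over 55% in size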
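750 cells/well, RPMI + 5% FBS; 2 h settle, compound pin-transfer, 48 h at 37 degrees C. CellTiter-Glo 10 min RT, luminescence. Normalized to DMSO and media-only wells.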
IL1B secr inh: inhibitors of inflammasome signaling (IL-1 beta secretion). THP-1 LPS/ATP IL-1B secretion, AlphaLISA, 16 h; active compounds read low. activity change, % at 57.5 µM. 4.7% of 360,000 active. AID 743279; in the data active means activity change below about -50%; inconclusive means mostly about -30% to -49%
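Secreted IL-1B measured by AlphaLISA bead assay after 16 h compound exposure of THP-1 cells; compounds (final up to 57.5 uM) added 1 h before LPS (250 ng/mL) and ATP (1.25 mM) stimulation; lower signal means less secretion.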
HT1080 IDH1KD tx: toxicity to HT-1080 IDH1 knockdown cells (counter line) | 2% of 360,000 active | HT-1080 IDH1 knockdown viability, ATP luminescence, 48 h | Potency, µM (series often up to 46.1 µM), without a hit: at the top dose activity, negative = toxicity, actives largely listed as cytotoxic;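 further: potency means the concentration at half of the fitted maximal effect; 0% = DMSO wells and -100% = cell-free medium wells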
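CellTiter-Glo luminescence after 48 h compound exposure at 37 degrees C of IDH1-knockdown HT-1080 cells in 5% FBS RPMI. %Activity scaled between DMSO wells and cell-free media wells, with curves fitted and assigned curve classes.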
DT40 TDP1 CPT: DT40-hTDP1 cell growth loss with CPT. chicken DT40 Tdp1-/-;hTDP1 cells + 20 nM CPT, ATP luminescence, 48 h. Potency, µM (titrated, usually from 46.2 µM), without a hit: top-dose activity change, negative = growth inhibition, usual class: inhibitors. 12% of 420,000 active. AID 686979; further: potency means the concentration at half of the fitted maximal effect; nearly all actives have a fitted effect of over 55% in size
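Cell growth measured by CellTiter-Glo luminescence after a minimum 48 h, 37 C compound exposure with 20 nM CPT in Tdp1-knockout DT40 cells stably expressing hTDP1, seeded 400/well; qHTS titration format.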
* hit, by the source's call; ? = inconclusive; / = no result given. Unless noted, the call rests on the fitted dose curve; in most records, active means well fitted curve in the direction sought with a large enough effect; inconclusive means small, poorly fitted or top-dose-only effect, or another doubt; inactive means no such curve, though single readings can be large; an effect the other way counts as inactive or inconclusive. Unless noted, on the % scale 0 is the no-effect control and ±100 the full control effect.

SMILES	DT40 TDP1 no CPT	HT1080NT lethal	IL1B secr inh	HT1080 IDH1KD tx	DT40 TDP1 CPT
CCn1cc(C(=O)O)c(=O)c2cnc(N3CCN(C(=S)NC(=O)c4ccc(OC)cc4)CC3)nc21	-12.7%	2.2%	-15.3	0.3%	-8.3%
COc1ccc(CCNC(=O)C(=O)NCC(c2ccco2)S(=O)(=O)c2ccccc2)cc1OC (stereo not drawn)	?	/	/	/	-27.8%
O=C1N/C(=N\N=C\c2cccnc2)SC1Cc1ccc(SC(F)F)cc1 (stereo not drawn)	3.66µM*	?	106.9	23.1µM*	2.91µM*
COc1ccc(CCNC(=O)c2ccc(N(C)S(=O)(=O)c3ccccc3)cc2)cc1	?	-12.9%	6.3	0.6%	?
CCOc1cc(CNC(=O)c2ccc3c(c2)NC(=O)C2CCCCN32)cc(OCC)c1OCC (stereo not drawn)	?	/	/	/	18.4µM*
CCCCn1nnnc1C(c1cc2ccccc2o1)N1CCN(c2ccncc2)CC1 (stereo not drawn)	23.1µM*	?	-60.8*	?	20.6µM*
O=C(NCC1CCCN(Cc2cccc(F)c2)C1)c1cccc2ccccc12 (stereo not drawn)	-0.5%	0.7%	-28.8	-9.1%	-19.7%
CCCCCCCCN1C(=O)[C@H](CC(=O)NCc2ccccc2)C[C@@]2(C(=O)OCC)CCCC=C12	?	?	-72.5*	?	?
COc1ccc2nc(N/C(N)=N/C(=S)Nc3cccc(C)c3)nc(C)c2c1	25.9µM*	-7.4%	-56.2*	-9.4%	?
O=C(CC1C(=O)N(c2ccc(F)cc2)C(=O)N1Cc1ccc2c(c1)OCO2)Nc1ccc(Cl)cc1 (stereo not drawn)	20.6µM*	/	/	/	?
Cc1ccc(C(CNS(=O)(=O)c2ccc(Cl)cc2)N2CCN(C)CC2)cc1 (stereo not drawn)	?	-16.1%	?	-0.9%	?
O=C1C=C(O)c2[nH]c(=O)ccc2C1=O	-13.6%	0.1%	3.5	14.6%	-16.7%
CSc1nsc(/C=C/Nc2ccc(C)cc2)c1C#N	-11.7%	-10.2%	28.8	-12.1%	?
Cc1ccccc1NC(=O)CSCc1nc(N)nc(Nc2ccccc2C)n1	-1.7%	-10.3%	-12.6	-11.3%	-14.1%
COc1cccc(NC(=S)NCCC(c2ccccc2)c2ccccc2)c1	13µM*	-19.7%	8.4	-22.8%	20.6µM*
COc1ccccc1NC(=O)c1coc(=O)c(Br)c1	2.06µM*	-13.6%	?	-16.3%	0.731µM*
OCC1(Cc2ccccc2F)CCCN(Cc2c(F)ccc(F)c2F)C1 (stereo not drawn)	-24.1%	-29.0%	?	?	4.3%
O=C(Oc1ccccc1)N1CCC2(CCCN(c3cccc(-c4ccccc4)c3)C2)CC1	?	/	/	/	-29.6%
COc1cc(/C=C/C(=O)OCC(=O)Nc2c(C)n(C)n(-c3ccccc3)c2=O)ccc1O	15.7%	8.7%	7.3	9.7%	?
CC(NC(=S)NCCc1ccccc1)C(c1cccs1)N1CCN(C)CC1 (stereo not drawn)	-3.4%	5.6%	-5.2	-6.3%	-4.4%
Cc1ccc(-c2nc3ccccn3c2C=O)cc1	?	-11.3%	9.4	-5.2%	?
Cc1ccc(C)c(NC(=O)Cn2c(=O)nc(-c3ccccc3)c3ccccc32)c1	-19.6%	/	/	/	5.5%
CCOc1ccccc1N1CCN(C(=O)c2cccc(-c3ccc(O)cc3)c2)CC1	?	-17.5%	?	-10.8%	16.4µM*
COc1cc(NS(=O)(=O)c2ccc(-n3cccn3)cc2)cc(OC)c1	11.6µM*	-10.9%	16.3	-19.8%	13µM*
COc1ccc2nc(C)[nH]c(=O)c2c1	9.8%	13.9%	10.3	16.3%	0.2%
CC(C)(C)N/C=C(\C#N)S(=O)(=O)c1ccc(Br)cc1	-3.8%	-0.4%	-16.7	2.8%	-4.9%
COc1ccc(/C=C/C(=O)Nc2nc(-c3cccs3)ns2)cc1	18.4µM*	/	/	/	?
